# Data: PubChem BioAssay (Tox21)
# Where “and” joins values, the source holds several entries; their conditions need not be identical. Equal entries are not always repeated. Results filed as inconclusive are left out. Where a call stands in place of a potency, no number is given. Some compounds were tested as several samples or in several runs, with calls that do not always agree. Calls of active or inactive are those of the source. Unless noted, calls follow the shape of the full dose curve.
# Assay: qHTS assay to identify small molecule agonists of H2AX (AID 1224845; active = well fitted activation curve with a large enough effect in the signal ratio in the repeat runs, not every such curve was filed as active; the % refers to the signal ratio; also: potency is read from the fitted curve at half-maximal effect)
# Conditions: CHO-K1 phospho-H2AX Ser139 HTRF, 3 h; series mostly up to 154 µM; activation (H2AX phosphorylation): at the top concentration
# Procedure, shortened: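 Wild-type CHO-K1 cells plated overnight, then exposed 3 hr at 37C to compounds at 15 concentrations (0.76% DMSO). Lysed, then HTRF anti-pH2AX(S139)-cryptate/anti-H2AX-d2 detection after 24 hr at room temperature; emissions 665 and 620 nm.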
SMILES,Potency,activation (H2AX phosphorylation)
CC1(C)C(C(=O)OC(C#N)c2cccc(Oc3ccccc3)c2)C1(C)C (stereo unspecified),inactive,–
CC(C)(c1ccc(OCC2CO2)cc1)c1ccc(OCC2CO2)cc1 (stereo unspecified),–,6.54% (inactive)
CCN(CC)C(=O)C(C)Oc1cccc2ccccc12 (stereo unspecified),inactive,–
CC(C)(O)C#N,inactive,–
CCCCCCCCCC(CC)c1ccc(S(=O)(=O)O)cc1 (stereo unspecified),inactive,–
CCCCCCCC[N+](C)(CCCCCCCC)CCCCCCCC,inactive and 17.9 µM (active),–
O=C(O)CF,inactive,–
CC(C)=CC1C(C(=O)OCc2cccc(Oc3ccccc3)c2)C1(C)C (stereo unspecified),inactive,–
C[N+](C)(C)CC(=O)O,inactive,–
CCOP(=S)(OCC)SCn1c(=O)oc2cc(Cl)ccc21,–,-4.14% (inactive)
CCC1(c2ccc(N)cc2)CCC(=O)NC1=O (stereo unspecified),inactive,–
CCC[CH2][Sn]([Cl])([CH2]CCC)[CH2]CCC,358 nM (active) and 401 nM (active),–
Oc1ccc(Cl)cc1Cc1ccccc1,inactive,–
C[N+](C)(C)C,inactive,–
CCCCCCCCCc1ccc(O)cc1,102 µM (active) and 101 µM (active),–
COc1ccc(CO)cc1,inactive,–
CC(C)=CC1C(C(=O)OCN2C(=O)C3=C(CCCC3)C2=O)C1(C)C (stereo unspecified),inactive,–
CN(C)c1nc(=O)n(C2CCCCC2)c(=O)n1C,inactive,–
NC(=O)CN1CCCC1=O,inactive,–
C[N+](C)(C)CC(=O)[O-],inactive,–
NN=C(N)N,inactive,–
[CH3][Sn]([Cl])([Cl])[Cl],inactive,–
COC(=O)Nc1nc2ccccc2[nH]1,inactive,–
CC(C)(c1ccccc1)c1ccc(O)c(C(C)(C)c2ccccc2)c1,39.7 µM (active),–
CCC[CH2][Sn]([Cl])([Cl])[CH2]CCC,1.28 µM (active) and 1.27 µM (active),–

# Assay: qHTS assay to identify small molecule agonists of the hypoxia (HIF-1) signaling pathway (AID 1224846; active = well fitted activation curve with a large enough effect in the signal ratio in the repeat runs, not every such curve was filed as active; the % refers to the signal ratio)
# Conditions: HRE-bla ME-180 cells, beta-lactamase ratio, 17 h; series mostly up to 76.8 µM; activation: at the top concentration
# Procedure, shortened: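 Cell line: CellSensor HRE-bla ME-180; 2,000 cells/well; 0.5% dialyzed FBS; 5 h preincubation; DMSO compound pin transfer; 17 h, 37C, 5% CO2; CCF4-AM added; bla FRET signal scored for activation.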
SMILES,activation,outcome
CC1(C)C(C(=O)OC(C#N)c2cccc(Oc3ccccc3)c2)C1(C)C (stereo unspecified),4.73% (inactive),–
CC(C)(c1ccc(OCC2CO2)cc1)c1ccc(OCC2CO2)cc1 (stereo unspecified),0.962% (inactive),–
Nc1ccc([N+](=O)[O-])cc1N,0.95% (inactive),–
CCN(CC)C(=O)C(C)Oc1cccc2ccccc12 (stereo unspecified),–,inactive
CC(C)(O)C#N,–,inactive
CCCCCCCCCC(CC)c1ccc(S(=O)(=O)O)cc1 (stereo unspecified),3.26% (inactive),–
c1ccc2c(c1)Nc1ccccc1S2,0.469% [at 35.5 µM] (inactive),–
O=C(O)CF,–,inactive
CC(C)=CC1C(C(=O)OCc2cccc(Oc3ccccc3)c2)C1(C)C (stereo unspecified),–,inactive
CCOP(=S)(OCC)SCn1c(=O)oc2cc(Cl)ccc21,–,inactive
C[N+](C)(C)C,–,inactive
COc1ccc(CO)cc1,–,inactive
CCOP(=S)(OCC)SCSC(C)(C)C,–,inactive
O=[N+]([O-])c1ccc(Nc2ccccc2)cc1,0.577% (inactive),–
CC(C)=CC1C(C(=O)OCN2C(=O)C3=C(CCCC3)C2=O)C1(C)C (stereo unspecified),–,inactive
CN(C)c1nc(=O)n(C2CCCCC2)c(=O)n1C,–,inactive
[CH3][Sn]([Cl])([Cl])[Cl],–,inactive
COC(=O)Nc1nc2ccccc2[nH]1,–,inactive
CNC(=O)CSP(=S)(OC)OC,–,inactive
C[C@]12CCC(=O)C=C1CC[C@@H]1[C@@H]2CC[C@@]2(C)[C@H]1CC[C@]2(C)O,–,inactive

# Assay: qHTS assay to identify small molecule agonists of H2AX - cell viability counter screen (AID 1224847); also: nearly all actives have a fitted effect of over 30% in size; also: potency is read from the fitted curve at half-maximal effect; as to activity change, negative = cytotoxicity: top concentration of the series differs between compounds
# Conditions: CHO-K1 viability, CellTiter-Glo luminescence, 3 h; series mostly up to 154 µM; activity change, negative = cytotoxicity: at the top concentration
# Procedure, shortened: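 Cytotoxicity counter screen in wild-type CHO-K1 cells: a 3 hr compound treatment at 37C across 15 concentrations, followed by CellTiter-Glo luminescence to gauge viable cells.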
SMILES,Potency,"activity change, negative = cytotoxicity"
O=[N+]([O-])c1ccc(Cl)c([N+](=O)[O-])c1,102 µM (active),–
CC(C)(c1ccccc1)c1ccc(O)cc1,112 µM (active) and 101 µM (active),–
O=C1C(Cl)=C(Cl)C(=O)c2ccccc21,22.6 µM (active) and 14.2 µM (active),–
CC(C)(c1ccc(OCC2CO2)cc1)c1ccc(OCC2CO2)cc1 (stereo unspecified),inactive,–
Nc1ccc([N+](=O)[O-])cc1N,inactive,–
CC(C)(O)C#N,–,-1.34% (inactive)
CCCCCCCC[N+](C)(CCCCCCCC)CCCCCCCC,44.9 µM (active) and 567 nM (active) and 35.7 µM (active),–
c1ccc2c(c1)Nc1ccccc1S2,–,-10.8% [at 70.9 µM] (inactive)
O=C(O)CF,inactive,–
C[N+](C)(C)CC(=O)O,inactive,–
CCC1(c2ccc(N)cc2)CCC(=O)NC1=O (stereo unspecified),inactive,–
N#Cc1c(Cl)c(Cl)c(Cl)c(C#N)c1Cl,55.6 µM (active),–
CCC[CH2][Sn]([Cl])([CH2]CCC)[CH2]CCC,637 nM (active) and 713 nM (active),–
Oc1ccc(Cl)cc1Cc1ccccc1,89.8 µM (active) and 81 µM (active),–
C[N+](C)(C)C,inactive,–
CCCCCCCCCc1ccc(O)cc1,90.7 µM (active) and 101 µM (active),–

SMILES,Potency,"activity change, negative = cytotoxicity"
COc1ccc(CO)cc1,inactive,–
CCOP(=S)(OCC)SCSC(C)(C)C,–,-6.3% (inactive)
O=[N+]([O-])c1ccc(Nc2ccccc2)cc1,80 µM (active),–
CC[n+]1c(-c2ccccc2)c2cc(N)ccc2c2ccc(N)cc21,–,-8.01% [at 70.9 µM] (inactive)
CN(C)c1nc(=O)n(C2CCCCC2)c(=O)n1C,inactive,–
CC(C)Nc1ccc(Nc2ccccc2)cc1,50.3 µM (active) and 89.8 µM (active),–
NC(=O)CN1CCCC1=O,–,-0.0843% [at 70.9 µM] (inactive)
C[N+](C)(C)CC(=O)[O-],inactive,–
NN=C(N)N,inactive,–
[CH3][Sn]([Cl])([Cl])[Cl],inactive,–
COC(=O)Nc1nc2ccccc2[nH]1,inactive,–
CC(C)(c1ccccc1)c1ccc(O)c(C(C)(C)c2ccccc2)c1,28.1 µM (active) and 56.6 µM (active),–
CNC(=O)CSP(=S)(OC)OC,inactive,–
C[C@]12CCC(=O)C=C1CC[C@@H]1[C@@H]2CC[C@@]2(C)[C@H]1CC[C@]2(C)O,71.9 µM (active) and inactive,–
CCC[CH2][Sn]([Cl])([Cl])[CH2]CCC,11.4 µM (active) and 25.3 µM (active),–
